DT40 TDP1 no CPT = qHTS for Inhibitors of human tyrosyl-DNA phosphodiesterase 1 (TDP1): qHTS in cells in absence of CPT; 15% of 420,000 active; AID 686978, 2013; Potency, µM (top dose mostly 46.2 µM), hits mostly inhibitors; DT40 Tdp1-/- hTDP1 cells, no CPT, ATP luminescence, 48 h; also: nearly all actives have a fitted effect of over 55% in size
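Compound effects on proliferation are scored in DT40 Tdp1-/-;hTDP1 cells in the absence of CPT. ATP levels (CellTiter-Glo luminescence) are recorded after a ≥48 hr, 37 °C incubation.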
ClpP mod = qHTS Assay for Activators of ClpP; Potency, µM (series often up to 57.5 µM); ATP-dependent Clp protease proteolytic subunit (Bacillus subtilis (strain 168)), P80244; AID 651965, 2013; purified B. subtilis ClpP, FRET peptide cleavage, 20 min; 1.9% of 340,000 active; active = well fitted falling curve with a large enough effect; inconclusive = small, poorly fitted or top-dose-only effect; inactive = no such curve, though single readings can be large or run the other way; also: the source files actives as falling curves though it sought activators and does not explain the sign; nearly all actives have a fitted effect of over 65% in size
Target sequence (P80244 whole entry, looked up): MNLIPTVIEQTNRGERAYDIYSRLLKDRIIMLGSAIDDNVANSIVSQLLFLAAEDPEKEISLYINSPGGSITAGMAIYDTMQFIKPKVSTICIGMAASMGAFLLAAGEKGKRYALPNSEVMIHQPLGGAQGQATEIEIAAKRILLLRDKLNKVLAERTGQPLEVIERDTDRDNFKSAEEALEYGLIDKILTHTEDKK
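ClpP 10 microg/mL final, pH 8 Tris/KCl buffer with BSA, glycerol, Tween-20; compound pinned in; FRET-FV substrate; RT 20 min; Ex320/Em430; ΔFRET vs ADEP 5.8 microM, DMSO, no enzyme.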
TDP1 inh = TDP1 (human) enzyme inhibition; Q9NUW8; recombinant TDP1, AlphaScreen DNA substrate cleavage; Potency, µM (series often up to 130 µM), usual class: inhibitors; 0.28% of 350,000 active; also: nearly all actives have a fitted effect of over 40% in size
Target sequence (Q9NUW8 whole entry, looked up): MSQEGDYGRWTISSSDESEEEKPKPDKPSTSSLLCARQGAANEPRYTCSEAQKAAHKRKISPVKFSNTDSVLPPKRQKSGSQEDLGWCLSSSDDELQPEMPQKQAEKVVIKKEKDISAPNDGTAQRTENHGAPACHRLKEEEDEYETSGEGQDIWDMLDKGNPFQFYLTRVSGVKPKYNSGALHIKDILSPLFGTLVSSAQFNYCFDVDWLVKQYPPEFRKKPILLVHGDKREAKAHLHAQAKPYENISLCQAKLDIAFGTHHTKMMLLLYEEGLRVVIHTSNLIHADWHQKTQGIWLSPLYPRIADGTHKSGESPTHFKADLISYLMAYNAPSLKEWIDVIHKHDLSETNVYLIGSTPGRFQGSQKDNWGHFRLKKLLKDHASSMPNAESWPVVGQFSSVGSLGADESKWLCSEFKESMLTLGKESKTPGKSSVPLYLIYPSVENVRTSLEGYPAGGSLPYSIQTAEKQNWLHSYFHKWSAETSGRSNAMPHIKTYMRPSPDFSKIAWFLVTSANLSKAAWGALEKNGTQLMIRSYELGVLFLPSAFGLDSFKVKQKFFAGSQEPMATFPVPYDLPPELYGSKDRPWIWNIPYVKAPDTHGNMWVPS
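Recombinant E. coli-expressed Tdp1 (1 nM) preincubated with compound 15 min at RT, then 5'-biotin/3'-phosphotyrosine-FITC DNA substrate (15 nM) added for 5 min. AlphaScreen beads (10 ug/ml) added, 10 min RT; tyrosine-FITC cleavage read as signal loss.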
TDP1 cell CPT = DT40-hTDP1 cell growth loss with CPT; 12% of 420,000 active; chicken DT40 Tdp1-/-;hTDP1 cells + 20 nM CPT, ATP luminescence, 48 h; Potency, µM (titrated, usually from 46.2 µM), most hits filed as inhibitors; also: nearly all actives have a fitted effect of over 55% in size
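Chicken DT40 Tdp1-/- cells stably complemented with human TDP1 were seeded at 400 cells/well in medium containing 20 nM camptothecin, exposed to pin-transferred compounds, and grown at 37 °C for at least 48 hr. Viability was read as ATP luminescence.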
Each line names hits and unclear results; the compound was inactive in the other large screens. Rows were chosen to be rich in hits. Some 17% of all compounds tested hit in one or more screens of this group. Unless noted, calls follow the shape of the dose curve; as a rule, active = well fitted curve in the direction sought with a large enough effect; inconclusive = small, poorly fitted or top-dose-only effect, or another doubt; inactive = no such curve, though single readings can be large; an effect the other way counts as inactive or inconclusive.

S=C(Nc1ccc(Cl)cc1)c1nc2ccccc2s1	DT40 TDP1 no CPT 15µM, TDP1 cell CPT inconclusive
CCN(CC)c1ccc2cc(C(=O)c3cccs3)c(=O)oc2c1	DT40 TDP1 no CPT inconclusive, TDP1 cell CPT 18.4µM (no result: TDP1 inh)
CC(C)c1nn2c(=O)cc(COC(=O)c3ccc(NC(=O)C4CCCCC4)cc3)nc2s1	DT40 TDP1 no CPT 21µM, TDP1 cell CPT inconclusive
COc1ccc(-c2nc(-c3ccccc3)[nH]c(=O)c2C#N)cc1	none
CCC(c1nnnn1Cc1ccc(OC)cc1)N1CCN(c2ccc(OC)cc2)CC1 (stereo unspecified)	none (no result: ClpP mod)
Cc1cc(C)cc(NC(=O)C2CCN(S(=O)(=O)c3ccc4c(c3)NC(=O)C(C)S4)CC2)c1 (stereo unspecified)	TDP1 cell CPT inconclusive
CCOC(=O)c1c(NC(=O)c2nc(SC(C)C)ncc2Cl)sc2c1CCCC2	none
O=C(Nc1nc2c(F)cc(F)cc2s1)c1ccccn1	DT40 TDP1 no CPT 0.73µM, TDP1 cell CPT 0.65µM (no result: ClpP mod)
O=C(Nc1nccs1)c1sc2ccccc2c1Cl	DT40 TDP1 no CPT 20.6µM, TDP1 cell CPT inconclusive
CCOc1ccccc1NS(=O)(=O)c1ccc2c(c1)CC(C)N2C(=O)C1CC1 (stereo unspecified)	DT40 TDP1 no CPT 14.6µM, TDP1 cell CPT inconclusive
CCOC(=O)C1(C)NC(c2ccco2)C2C(=O)N(CC)C(=O)C21 (stereo unspecified)	none
Cc1cc(=O)n(C)c(=O)n1CCCCCN1CCCC1	none
CCOc1ccc2nc(NC(=O)CN3CCN(CC)CC3)sc2c1	DT40 TDP1 no CPT inconclusive
CCc1nc2c(OCCn3cccc3)cccn2c1N(C)C(=O)c1ccccc1F	DT40 TDP1 no CPT inconclusive, TDP1 cell CPT inconclusive (no result: TDP1 inh)
COc1cc(/C=N/NC(N)=O)ccc1OCC(=O)Nc1cc(C)c(C)cc1Br	none
CCCCCCCCCCCCCC(=O)OC(C)C	none (no result: ClpP mod)
CCCCCC(=O)N1C[C@H](O)[C@@H](n2cc(C3CC3)nn2)C[C@@H]1c1ccc(C)cc1	DT40 TDP1 no CPT inconclusive, TDP1 cell CPT inconclusive (no result: TDP1 inh)
COc1ccc(Cl)cc1-c1nc(-c2ccc(NC(=O)c3ccncc3)cc2)no1	DT40 TDP1 no CPT 10µM, TDP1 cell CPT inconclusive (no result: TDP1 inh)
Cc1ccc(C(C(=O)NC2CCCC2)N(C(=O)Cc2cccs2)c2cccc(C)c2C)o1 (stereo unspecified)	DT40 TDP1 no CPT 16µM, TDP1 cell CPT 21µM
Cc1cc(CNC(=O)c2cccc([N+](=O)[O-])c2C)c2ccccc2n1	DT40 TDP1 no CPT 12µM, TDP1 cell CPT 10µM
CC(C)C[C@H](NC(=O)c1nc[nH]c1C(=O)NCCNC(=O)OC(C)(C)C)C(=O)CNCCNC(=O)c1[nH]cnc1C(=O)N[C@@H](C)C(=O)OC(C)(C)C	DT40 TDP1 no CPT inconclusive, TDP1 cell CPT 23µM
CCCN1CCN(C(=O)c2ccc3[nH]c(C)c(C)c3c2)CC1	none (no result: TDP1 inh)
COC1OC(CO)C(OC2OC(C(=O)O)C(OC3OC(COS(=O)(=O)O)C(OC4OC(C(=O)O)C(OC5OC(CO)C(OC6OC(C(=O)O)C(OC7OC(COS(=O)(=O)O)C(OC8OC(C(=O)O)=C[C@H](O)C8OS(=O)(=O)O)C(O)C7NC(C)=O)[C@@H](O)C6O)C(O)C5NC(C)=O)[C@@H](O)C4O)C(O)C3NC(C)=O)[C@@H](O)C2O)C(O)C1NC(C)=O (stereo partly specified)	none (no result: DT40 TDP1 no CPT, ClpP mod, TDP1 cell CPT)
Cn1ncc2c(O/N=C(\N)c3ccc(C(C)(C)C)cc3)ncnc21	DT40 TDP1 no CPT 2.9µM, TDP1 cell CPT 2.6µM (no result: ClpP mod)
COc1cc(NC(=O)c2ccc(Cl)cc2)c(OC)cc1NC(=O)CN1CCCCC1	DT40 TDP1 no CPT 18.4µM, TDP1 cell CPT inconclusive (no result: ClpP mod)
CC1CCCCN1C(=S)Nc1ccc2nc3n(c(=O)c2c1)CCCCC3 (stereo unspecified)	DT40 TDP1 no CPT inconclusive, ClpP mod 28µM, TDP1 cell CPT inconclusive
O=C(/C=C/c1cccnc1)c1ccc([N+](=O)[O-])cc1	DT40 TDP1 no CPT inconclusive (no result: ClpP mod)
Cc1ccc2nc3nc4ccc[nH]c4cc3c2c1	none (no result: DT40 TDP1 no CPT, ClpP mod, TDP1 cell CPT)
CCOc1ccc2c(c1)C(c1ccc(C)cc1)=NNC(c1ccc(OC)cc1)=N2	TDP1 cell CPT inconclusive
CC(OC(=O)Cc1cccc(C(F)(F)F)c1)C(=O)Nc1ccc(Cl)cn1 (stereo unspecified)	none
COc1ccc(Br)cc1S(=O)(=O)Nc1ccc(Cl)cn1	none
S=C(NCCc1ccccc1)Nc1ccc(Br)cc1	DT40 TDP1 no CPT 23µM, TDP1 cell CPT inconclusive
Cc1ccc2[nH]cc(C(O)c3c[nH]c4ccc(C)cc34)c2c1	DT40 TDP1 no CPT inconclusive, TDP1 cell CPT inconclusive (no result: TDP1 inh)
COc1ccc([N+](=O)[O-])cc1NC(=O)Nc1ccc(OC)c(OC)c1	DT40 TDP1 no CPT inconclusive, TDP1 cell CPT inconclusive (no result: ClpP mod)
CC1CCCN(CCCNC(=O)c2ccc3c(c2)N(Cc2ccc(F)cc2)C(=O)c2ccccc2S3=O)C1 (stereo unspecified)	DT40 TDP1 no CPT inconclusive, TDP1 cell CPT 16µM
O=c1c2cc(NC(=S)N3CCC(N4CCCCC4)CC3)ccc2nc2n1CCCCC2	none
Cc1ccc(N2C(=O)C(CN3CCCC3)C2c2ccccc2)cc1 (stereo unspecified)	DT40 TDP1 no CPT 23µM, TDP1 cell CPT 21µM (no result: ClpP mod)
COc1ccc(Nc2nc3c(C)cccc3cc2C#N)c(OC)c1	none
CC(C)CCNC(=S)Nc1ccc(Br)cc1	DT40 TDP1 no CPT 16µM, TDP1 cell CPT inconclusive
Cc1ccc(-c2nc3ccc(Br)cn3c2Cc2ccccc2)cc1	DT40 TDP1 no CPT inconclusive, TDP1 cell CPT 15µM (no result: TDP1 inh)
C[N+]1(CC(=O)c2c3ccccc3cc3ccccc23)CCOCC1	DT40 TDP1 no CPT 10µM, TDP1 cell CPT 16µM (no result: TDP1 inh)
CN(C)CCNC(=O)/C(=C/c1ccc(-c2ccc(Cl)cc2)o1)NC(=O)c1ccccc1	DT40 TDP1 no CPT inconclusive, ClpP mod 15.8µM, TDP1 cell CPT inconclusive
O=C1CC(c2ccccc2)Cc2[nH]c(=O)c(C(=O)Nc3cccc(F)c3)cc21 (stereo unspecified)	DT40 TDP1 no CPT inconclusive, TDP1 cell CPT inconclusive
COc1ccc(CC(=O)Nc2oc(-c3ccccc3)c(-c3ccccc3)c2C#N)cc1OC	DT40 TDP1 no CPT inconclusive, ClpP mod 31.6µM
c1cnc2c(OCc3cn4cccnc4n3)cccc2c1	DT40 TDP1 no CPT 29.1µM
Cc1noc(C)c1-c1cc(NCc2cccs2)ncn1	TDP1 cell CPT inconclusive (no result: ClpP mod, TDP1 inh)
Cc1cccc(CSc2nnnn2-c2ccccc2)c1	TDP1 cell CPT inconclusive (no result: TDP1 inh)
COc1ccc(-c2nc(=S)[nH][nH]2)cc1OC	none
CNC(=O)CSCc1cnn(-c2ccccc2)c1-n1cccc1	none
Cc1sc(NC(=O)CN(C(=O)c2ccccc2F)C2CCCC2)c(C(N)=O)c1C	DT40 TDP1 no CPT 16.4µM, TDP1 cell CPT inconclusive
O=C(COc1ccc(Cl)cc1)Nc1ncc([N+](=O)[O-])s1	DT40 TDP1 no CPT 23µM, TDP1 cell CPT 26µM (no result: ClpP mod)
Cc1ccc(C)c(S(=O)(=O)N2CCN(C(=O)CCC(=O)c3cc(C)sc3C)CC2)c1	DT40 TDP1 no CPT 23µM, TDP1 cell CPT inconclusive

High-throughput results as filed in PubChem BioAssay.
